PfHsp90 yeast 2 = growth inhibition of yeast expressing Plasmodium Hsp90 | S. cerevisiae expressing PfHsp90, BacTiter-Glo ATP, 48 h; yeast lacking PDR1 and PDR3 efflux regulators | inhibition, % at 9.4 µM | 310,000 tested, 0.32% active | AID 504621;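 active = every replicate shows inhibition above about 80%, whatever the replicate mean, limit read from the data; inconclusive = mean inhibition reaches the set limit but some replicate falls short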;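 note: 0% = DMSO neutral controls and 100% = 20 µM radicicol positive controls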
N-glyco inh = blocks N-linked glycosylation in D54 reporter cells; AID 588692; reporter increase, % at 12.5 µM; 360,000 tested, 0.23% active; D54 ERlucT glycosylation luciferase reporter, 24 h; percent of 100 nM tunicamycin response;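 active = mean luciferase reporter signal, scaled so untreated is 0 and the glycosylation-blocking control 100, at or above a set limit in every replicate; inconclusive = mean reaches the limit but not every replicate does; inactive = mean below the limit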;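 note: luciferase carries N-glycosylation sites so blocking glycosylation raises the light; 0% = median of neutral control wells and 100% = median of 100 nM tunicamycin wells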
MITF TRPM1 HTS = activators of MITF-driven TRPM1 promoter activity in SK-MEL-5 cells | SK-MEL-5 TRPM1-promoter luciferase, 24 h; % of positive control, neutral wells = 0 | activation, % at 12.5 µM | 300,000 tested, 0.75% active | AID 588334;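 active = mean activation of at least 80% with every replicate also reaching 80%; inconclusive = mean reaches 80% but some replicate falls short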;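 note: 0% = neutral control wells and 100% = parthenolide positive control wells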
NSD2 HMT inh = inhibitors of human histone methyltransferase NSD2 | O96028 | NSD2 peptide methylation, AlphaScreen, 120 min | inhibition, % at 12.5 µM | 310,000 tested, 0.54% active | AID 743445; in the data active = inhibition above about 50%
Wnt bcat act = activates Wnt/beta-catenin signaling in a reporter cell assay. activator, plate reader. activation, % at 9.35 µM. 300,000 tested, 1.2% active. AID 743398; in the data active = activation above about 30%, passing the limit was not always enough; inconclusive = no clear call, values can overlap the other calls;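 note: 0% = neutral control wells and 100% = positive control wells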
MITF TRPM1 inh = MITF TRPM1 promoter inhibition in SK-MEL-5 cells; SK-MEL-5 TRPM1 promoter luciferase, 24 h; inhibition, % at 12.5 µM; 330,000 tested, 0.83% active; AID 488899;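 active = mean inhibition across replicates of 60% or more, whatever share of single replicates reaches that level; inconclusive = some that reach 60%, reason not given; inactive = mean inhibition across replicates below 60%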
An asterisk follows results filed as active; ? = inconclusive; / = no result given. Compounds with a hit are over-represented: about 2.9% of the library has one in this group of screens.

SMILES	PfHsp90 yeast 2	N-glyco inh	MITF TRPM1 HTS	NSD2 HMT inh	Wnt bcat act	MITF TRPM1 inh
COCc1cc(N2CCN(C(=O)OC(C)(C)C)C[C@H]2C)ccc1N1CC[C@H](O)C1	/	/	/	/	-7	/
Cc1c(CCCl)c(Cl)n2c(nc3ccccc32)c1C#N	103*	-19	-96	/	-4	97*
CCOC(=O)N/C(N)=N/c1nc2ccccc2s1	10	-10	/	-1	56*	-63
O=C(Nc1cc(Cl)ccc1-n1cncn1)c1ccc([N+](=O)[O-])s1	114*	-2	-61	2	/	62*
COc1cc(/C=N/Nc2ccccn2)ccc1O	-33	0	29	-2	37*	-30
COc1ccc(-c2cc3ccc(OCC(C)=O)cc3oc2=O)cc1OC	-35	2	92*	1	23	-97
CC1=NN(c2nc(-c3ccc(C)cc3)cs2)C(=O)C1N=Nc1ccc2ccccc2c1 (stereo not given)	-3	4	-7	3	/	12
CCCCCCCCN1C(=O)[C@@H](CC(=O)NCCCOC)C[C@@]2(C(=O)OC)C1=C[C@H](C1CCCC1)O[C@@H]2C	/	/	/	-2	-5	/
O=C(COC(=O)c1cc(Cl)nc(Cl)c1)NC1CCCCC1	/	/	/	-1	/	/
COc1ccc(/C=C/c2cc(-c3ccc(C)cc3)o[n+]2C)cc1	-26	-2	-88	16	/	88*
Cc1ccc(C(=O)Nc2ccccc2C(=O)N2CCCCC2C)cc1 (stereo not given)	-19	-1	-8	0	2	6
COc1ccc(S(=O)(=O)N2CCN(CC(=O)Nc3c(C)n[nH]c3C)CC2)cc1OC	-10	1	-13	-3	2	15
COc1ccccc1-c1cc(C(=O)N2CCN(c3ccc(F)cc3)CC2)no1	-2	1	4	-8	3	1
O=C(CCl)Nc1cc(SCC(O)CO)cc([N+](=O)[O-])c1 (stereo not given)	2	-19	-88	-2	1	89*
CCOC(=O)c1c(C)[nH]c2cc(Br)c(O)cc12	/	1	/	0	48*	-22
CC(NS(=O)(=O)c1ccc(OCC(=O)Nc2cccc([N+](=O)[O-])c2)cc1)c1ccccc1 (stereo not given)	0	0	-1	0	1	5
CC(C)C(=O)Nc1ccc(-c2csc(-c3ccccc3)n2)cc1	-4	0	139*	0	/	-139
Cc1onc(-c2ccccc2)c1C(=O)N1CCN(C(=O)C(=O)c2cccc(C(F)(F)F)c2)CC1	/	/	/	-1	0	/
O=C(c1ccccc1)c1ccccn1	-9	0	0	1	-2	0
COc1ccc2c(c1OC)C(=O)N(c1cccc(NC(C)=O)c1)C2	11	0	25	-2	9	-23
O=C(N/N=C/c1c(Cl)cccc1Cl)c1ccc(F)cc1	/	-4	15	3	1	-12
c1ccc(-c2csc(N3CCOCC3)n2)cc1	11	0	81*	5	39*	-82
CCOc1ccc(-n2c(COc3ccc(C)cc3)nnc2SCC(N)=O)cc1	/	0	/	/	71*	0
O=C(c1ccc(F)cc1)C1CCN(c2ncnc3sccc23)CC1	/	/	/	-2	/	/
O=C(OCCN=C1NS(=O)(=O)c2ccccc21)c1ccco1	-13	3	-4	3	-1	6
SMILES	PfHsp90 yeast 2	N-glyco inh	MITF TRPM1 HTS	NSD2 HMT inh	Wnt bcat act	MITF TRPM1 inh
Cc1ccccc1Nc1nc(N)nc(COC(=O)c2ccccc2)n1	2	5	83*	-5	/	-78
COc1cc(Cl)c(C)cc1NC(=O)CN1C(=O)C2CCCCC2C1=O (stereo not given)	-1	1	/	-1	1	/
Cn1cccc1-c1nc2ccc([N+](=O)[O-])cc2[nH]1	5	3	99*	22	14	-87
Nc1nc(N)nc(-c2cccc(Br)c2)n1	5	1	41	-6	36*	-45
Cc1ccc(-c2cc(C(=O)NC3=NCCS3)c3ccccc3n2)cc1C	-8	-9	45	-2	40*	-39
CC(=O)c1cccc(NC(=O)COC(=O)c2ccccc2C)c1	-11	-1	97*	1	17	-92
O=C1/C(=C\c2ccc(Br)o2)Cc2ccccc21	27	0	12	2	41*	-11
O=C(NCc1ccc2c(c1)OCO2)c1ccccc1	-26	1	13	1	0	-13
COc1ccc(C=C2C(=O)OC(C)(C)OC2=O)cc1OC	-10	1	7	-1	3	-6
C=CS(=O)(=O)c1ccc(Oc2ccc(S(=O)(=O)C=C)cc2)cc1	-12	-19	-89	/	-12	89*
Cc1cc(C(=O)COc2cccnc2[N+](=O)[O-])c(C)n1-c1ccccc1	13	-15	-69	-3	-2	68*
O=C(CCCc1cccs1)Nc1nccs1	-7	1	19	3	0	-17
O=C(CC1(O)C(=O)Nc2ccccc21)c1ccc2c(c1)OCO2 (stereo not given)	-4	2	-3	-1	/	7
O/N=C/c1cc(Br)cs1	21	0	-1	-1	-1	5
Cc1cccn2c(=O)c3cc(C(=O)NC4CCCCCC4)sc3nc12	-84	-1	0	-1	2	3
COc1ccc2nc(C)cc(Nc3ccc(N4CCOCC4)cc3)c2c1	-7	49*	5	22	/	-2
CCn1nc([N+](=O)[O-])c(C(C#N)c2nc3cc(C(F)(F)F)ccc3s2)c(Cl)c1=O (stereo not given)	-10	-5	-24	54*	-1	24
CCCC(=O)NC(c1ccc(OC)c(OC)c1)c1cc(Cl)c2cccnc2c1O (stereo not given)	100*	-10	-61	0	4	?
COc1ccc(N/N=C(\C#N)C(=N)N2CCOCC2)cc1	10	0	17	-3	3	-11
Cc1nc(N)sc1N=Nc1ccccc1C(F)(F)F	-37	1	159*	2	28	-153
CCN(CC)c1ccc(/C=C2/SC(=O)N(C(C)C)C2=O)o1	86*	-8	-8	13	-24	9
CCOc1ccc(N/C=C\C(=O)c2ccc3c(c2)OCO3)cc1	7	-8	49	-3	0	-48
CCC1(O)C(=O)OCc2c1cc1n(c2=O)Cc2cc3cc(O)ccc3nc2-1 (stereo not given)	-9	-12	-69	/	-3	70*
COc1ccc(C(=O)/C(C#N)=N/Nc2ccccc2[N+](=O)[O-])cc1	2	18	-10	4	-1	11
CC(OC(=O)c1cn(-c2ccccc2)nc1-c1cccnc1)C(N)=O (stereo not given)	9	0	-4	-2	-1	8
COC(=O)c1ccc(N/N=C/c2cc([N+](=O)[O-])cc(OC)c2O)cc1	-27	0	1	-4	-1	0
COc1cc(C(=O)N/N=c2/sc3ccccc3n2C)cc(OC)c1OC	-12	3	-11	-3	0	8

High-throughput results (PubChem)
